Shown are actives, neighbours in structure and some others; about 7.3% of the full set was active somewhere.
Rab9 promoter act = activates the Rab9 promoter | AID 485297 | 2.8% of 320,000 active | Potency, µM (top dose mostly 9.22 µM), inactives show top-dose activation, negative = inhibition, most hits filed as activators | Huh7 Rab9 promoter-luciferase reporter, luminescence, 24 h; further: % of control where 0% means no effect; nearly all actives have a fitted effect of over 60% in size
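Luciferase signal after 10 min detection reagent at ambient indicates Rab9 promoter upregulation; stably transfected Huh7 cells were treated 24 h with compound in DMSO at 37 °C, 5% CO2.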
ELG1 genotoxic = genotoxicity induction in ELG1-luciferase HEK293T cells | 1.3% of 330,000 active | HEK293T ELG1-luciferase reporter, luminescence, 16 h | AID 504466 | Potency, µM (series often up to 46 µM), for inactives: at the highest dose activity change, positive = activation, hits mostly activators; further: % of control where 0% means no effect; nearly all actives have a fitted effect of over 60% in size
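16 hr compound incubation (37 °C, 5% CO2) of HEK293T cells carrying luciferase-tagged ELG1; luciferase then measured by ONE-Glo luminescence after 30 min at RT.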
FLuc counter = firefly luciferase modulation, counter-screen for miR-21 project. P08659. purified FLuc, Km substrates, luminescence inhibition. Potency, µM (series often up to 57.5 µM), for inactives: top-dose activity change, negative = inhibition, hits mostly inhibitors. 6.9% of 360,000 active. AID 588342;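 further: plate controls were vehicle for no effect and reference inhibitor for full effect; nearly all actives have a fitted effect of over 55% in size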
Target sequence (P08659 whole entry, looked up): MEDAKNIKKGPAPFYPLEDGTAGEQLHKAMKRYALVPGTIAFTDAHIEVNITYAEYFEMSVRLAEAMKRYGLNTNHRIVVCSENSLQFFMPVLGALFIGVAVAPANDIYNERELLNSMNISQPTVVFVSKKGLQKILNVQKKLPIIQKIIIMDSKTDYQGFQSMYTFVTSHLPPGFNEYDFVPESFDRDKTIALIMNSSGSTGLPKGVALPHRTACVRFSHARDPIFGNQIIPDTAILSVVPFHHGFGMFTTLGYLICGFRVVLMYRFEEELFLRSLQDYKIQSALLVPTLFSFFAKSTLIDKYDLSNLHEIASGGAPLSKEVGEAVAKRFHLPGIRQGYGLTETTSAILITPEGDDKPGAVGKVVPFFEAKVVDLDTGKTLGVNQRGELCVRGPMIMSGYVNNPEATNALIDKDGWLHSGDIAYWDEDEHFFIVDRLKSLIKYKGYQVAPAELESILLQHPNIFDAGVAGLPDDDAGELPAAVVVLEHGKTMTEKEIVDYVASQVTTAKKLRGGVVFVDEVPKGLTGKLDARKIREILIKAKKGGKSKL
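Purified P. pyralis luciferase (10nM final) with 10uM D-luciferin and 10uM ATP (Km levels) in 50mM Tris acetate pH 7.5, 10mM Mg acetate, 0.01% Tween-20, 0.05% BSA; qHTS 6-point titration, ~60 µM downward; luminescence read.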
NPC1 prom act = activates the NPC1 promoter; Huh7 NPC1 promoter luciferase reporter, 24 h; Potency, µM (doses to about 9.22 µM), inactives show top-dose activation, hits mostly activators; 2.4% of 320,000 active; further: % of control where 0% means no effect; nearly all actives have a fitted effect of over 60% in size
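Huh7 reporter cells (NPC1 promoter driving luciferase) are dosed with compound for 24 h at 37 °C, 5% CO2; luciferase detection reagent is then added and luminescence measured after 10 min at ambient temperature.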
p53 reactivator = mutant p53 re-activation in reporter cells; H1299 p53-A138V BP100-luciferase reporter, luminescence, 24 h; Potency, µM (doses to about 92.2 µM), inactives show at the top dose activity change, positive = activation, usual class: activators; 0.063% of 320,000 active; AID 504706; further: % of control where 0% means no effect; nearly all actives have a fitted effect of over 45% in size
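p53-null H1299 cells stably carrying temperature-sensitive p53-A138V and a BP100-luciferase reporter were pinned with compounds (4-point, 1:5 series) and held 24 hrs at 37 deg C. Luminescence was read 10 min after detection reagent.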
SMN2 splice enh = enhancers of SMN2 splice variant expression; HEK293 SMN2-luciferase splicing reporter, luminescence, 30-36 h; Potency, µM (series often up to 46.1 µM), for inactives: at the top dose activity change, positive = activation, hits mostly activators; 2.8% of 210,000 active; further: % of control where 0% means no effect; nearly all actives have a fitted effect of over 55% in size
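HEK293 cells carry an SMN2 minigene-luciferase reporter in which exon 7 inclusion puts luciferase in frame. Cells were seeded at 2000 cells/well, attached for 10-12 hours, then exposed to compounds for 30-36 hours at 37C before ONE-Glo luminescence.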
* hit, by the source's call; ? = inconclusive; · = no result shown; [ ] = dose if it differs, or a comment. The call rests on the fitted dose curve; in most records, active means well fitted curve in the direction sought with a large enough effect; inconclusive means small, poorly fitted or top-dose-only effect, or another doubt; inactive means no such curve, though single readings can be large; an effect the other way counts as inactive or inconclusive. Potency means the concentration at half of the fitted maximal effect.

SMILES	Rab9 promoter act	ELG1 genotoxic	FLuc counter	NPC1 prom act	p53 reactivator	SMN2 splice enh
COc1ccc(NC(=O)c2oc3ccccc3c2NC(=O)c2cc(C)cc(C)c2)c(OC)c1	·	·	1.8%	·	·	4.0%
Cc1ccccc1C(=O)Nc1ccc2c(c1)C(=O)NC2=O	0.2%	3.6%	-1.6%	-0.2%	·	·
COc1ccc(CC(=O)NCCc2ccc(Cl)cc2Cl)cc1	0.5%	-1.8%	-13.3%	-4.9%	-4.1%	-6.3%
Cc1cc(C)c(NC(=O)CN2c3ccccc3S(=O)(=O)c3ccccc32)c(C)c1	·	·	-1.1%	·	·	·
COc1cc(-c2cc(=O)c3ccccc3o2)ccc1O	?	14.6µM*	?	21.4%	16.2%	?
COc1cc(NC(=O)Nc2cccc(Cl)c2)c(C(=O)O)cc1OC	-2.7%	6.1%	26.9µM*	-7.2%	-0.4%	·
Cc1ccc(C)n1-c1sc2c(c1C#N)CCCC2	13.9%	?	-0.4%	-0.7%	27.2%	16.1%
CC(C)CNC(=O)C(=O)N/N=C/c1cccs1	?	?	?	?	13.0%	3.5%
Clc1cccc(N/N=C(\Cc2nc3ccccc3[nH]2)c2ccccc2)c1	14.1%	1.1%	?	2.8%	?	10.9%
Fc1cccc(/C=N/Nc2nccnc2Cl)c1	?	?	21.3µM*	?	·	·
O=C(Nc1ccc(N=Nc2ccccc2)cc1)c1ccc(Cl)cc1Cl	2.5%	4.4%	2.4%	-8.1%	-2.7%	-4.2%
O=C(COc1ccc(Br)cc1Cl)NC(=S)N1CCc2ccccc21	-8.1%	13.3%	?	-3.9%	18.5%	?
Cc1cc2c(cc1S(=O)(=O)N(CCN(C)C)Cc1ccccc1)OCC(=O)N2	·	·	-1.9%	·	·	·
CCOC(=O)c1c(C)sc(-c2c(-c3ccc4c(c3)OCCO4)[nH]c3c2c(=O)[nH]c(=O)n3C)c1O	·	·	-0.9%	·	·	·
Cc1ccc(Nc2nc3c(s2)CCC3)c(C)c1	?	20.6µM*	7.57µM*	?	?	12.6µM*
COc1ccc(/C=C/c2nnc(NC(=O)C(C)(C)C)s2)cc1	19.4%	1.5%	8.49µM*	21.8%	-0.7%	·
Oc1ccccc1-c1nc(/C=C/c2ccccc2)nn1-c1ccccc1	8.8%	1.7%	?	5.4%	6.9%	-24.0%
COc1ccc(N2CCN(C(=O)c3ccc(-c4nc5ccccc5s4)o3)CC2)cc1	17.8%	1.8%	9.53µM*	2.4%	11.4%	·
C=CCOC(=O)COc1ccc2c(C)c(C)c(=O)oc2c1	-0.7%	1.7%	19µM*	-0.1%	-13.5%	10.0%
CCOc1ccc(N(Cc2cc3cc(C)ccc3[nH]c2=O)C(=O)c2cccc(Cl)c2)cc1	·	·	3.9%	·	·	7.4%
CC(C)c1nn2c(N)c(/C=C3\C=Nc4ccccc43)c(=O)nc2s1	-6.1%	3.8%	?	1.3%	0.8%	·
O=C(NCC(c1ccc2c(c1)OCO2)N1CCOCC1)c1cccc(Cl)c1 (stereo unspecified)	·	·	-8.3%	·	·	·
CCOC(=O)c1c(C)[nH]c(C(=O)OCCOc2ccccc2C)c1C	3.98µM*	?	3.38µM*	3.98µM*	?	3.55µM*
CCOc1ccc(-c2cc(C(=O)NCCCN3CCOCC3)c3ccccc3n2)cc1	1.0%	2.2%	8.49µM*	14.6%	-3.1%	·
O=c1oc(CCCO)cc2ccc(Br)cc12	·	0.5%	·	·	5.9%	·
SMILES	Rab9 promoter act	ELG1 genotoxic	FLuc counter	NPC1 prom act	p53 reactivator	SMN2 splice enh
CCc1nnc(NC(=O)C23CC4CC(CC(C4)C2)C3)s1	?	?	10.7µM*	?	?	·
NC(=O)N/N=C/c1sc(=O)n(-c2ccccc2)c1Cl	0.0%	7.1%	?	10.7%	9.7%	·
O=C(Cc1ccc(F)cc1)N1CCC(c2nc3c(nnn3Cc3ccc(Cl)cc3)c(=O)[nH]2)CC1	·	·	-15.5%	·	·	5.3%
COc1ccc(NC(=O)n2ncc3c(C)cccc32)cc1	0.1µM*	?	3.01µM*	0.0891µM*	?	·
COc1cc(N=Nc2cccc(S(N)(=O)=O)c2)c2ccccc2c1N	-3.0%	?	19µM*	10.2%	-6.7%	?
CC(=O)c1ccc(N2CCN(C(=O)c3cc(-c4ccncc4)nc4ccc(Br)cc34)CC2)cc1	2.2%	-9.7%	?	1.7%	-3.6%	·
OC1CCN(c2c3c(nc4cc(-c5cccc(F)c5)nn24)CCCC3)CC1	7.6%	-0.1%	?	1.3%	17.8%	28.9%
COc1cccc(NC(=O)COc2cc(O)c3c(c2)OC(C)(C)CC3=O)c1	?	12.2%	4.26µM*	?	10.6%	·
CN(C(=O)c1ccncc1)C1CCCCC1	8.1%	-0.1%	-2.2%	-2.0%	19.9%	·
CC(=O)Oc1ccc(C(=O)Cc2ccccn2)c(O)c1	-3.4%	0.6%	16.9µM*	-0.5%	5.6%	-4.6%
CC(=O)c1ccc(NC(=O)CSc2cn(CC(=O)N3CCCCCC3)c3ccccc23)cc1	·	·	-12.5%	·	·	·
CCc1ccc(NCc2nc3ccccc3c(=O)[nH]2)cc1	2.82µM*	3.26µM*	10.7µM*	?	·	10µM*
O=C1NC(=O)/C(=C/c2ccc(-c3cccc([N+](=O)[O-])c3)o2)S1	20.8%	2.0%	?	11.5%	?	·
Cn1c(=O)n(C)c2cc(N3CCOCC3)c(NS(=O)(=O)c3ccc(F)cc3)cc21	·	·	0.5%	·	·	8.0%
O=[N+]([O-])c1ccc2nc(-c3ccccc3)[nH]c2c1	2.51µM*	?	5.36µM*	2.82µM*	·	7.08µM*
COC(=O)c1ccccc1C(=O)N1CCCC(CCC(=O)NCc2ccc(F)c(F)c2)C1 (stereo unspecified)	?	?	13.5µM*	23.8%	16.3%	·
CCOC(=O)c1cccc(NC(=O)c2cc(S(=O)(=O)N3CCCC3)cn2C)c1	·	·	0.0%	·	·	·
Cc1oc2ccc(O)c(CN(C)Cc3ccccc3)c2c1C(=O)Nc1cccc(C(F)(F)F)c1	·	·	4.6%	·	·	-91.2%
N#CC(c1ccccc1O)N1N=C(c2ccccc2)CC1c1ccccc1 (stereo unspecified)	?	?	9.53µM*	16.2%	?	·
CCc1ccc(C(=O)c2cn(CC(=O)Nc3cc(OC)ccc3OC)c3ccc(Cl)cc3c2=O)cc1	·	·	0.5%	·	·	14.7%
C/C(=N\Nc1ccc(Cl)c(C(=O)O)c1)c1ccc(N2CCOCC2)cc1	?	?	23.9µM*	27.5%	?	·
COc1ccc(/C=N/N=C(\N)c2nonc2N)cc1	0.398µM*	0.731µM*	2.13µM*	0.631µM*	?	4.47µM*
COc1ccc2cc(CNc3ccc(C)cc3)c(=O)n(CC(=O)Nc3cccc(C(F)(F)F)c3)c2c1	·	·	-0.9%	·	·	·
Cc1cccc(-n2ncc3c(NCc4cccnc4)ncnc32)c1	2.51µM*	?	8.49µM*	3.98µM*	?	·
Cc1ccccc1C(OCCN(C(C)C)C(C)C)c1ccccc1 (stereo unspecified)	-0.5%	-7.9%	1.4%	0.8%	1.5%	0.5%

High-throughput results deposited in PubChem BioAssay by National Center for Advancing Translational Sciences (NCATS).
